Experimental findings from PubChem BioAssay AID2205 (University of Pittsburgh Molecular Library Screening Center, 2009) are described below.

SMILES strings stand for the structures. In all, about 200,000 compounds went through this assay and about 1,600 (0.8%) were called active. This is one part of a sample in which actives are shown more often than they occur.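 How the source made its calls: active means plate Z-score above 3 for both tubulin-high and condensed-nucleus cell shares, with cell loss under 80%, at 10 µM; inactive means the rest, inconclusive results apart.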

This assay in a line: microtubule stabilizers in HeLa cells, primary screen, imaging, high-content imaging (AID 2205).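 On % tubulin-high responders: anti alpha tubulin signal scored within the nucleus-defined area of each cell.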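 On toxicity: 0% = mean cell density of plate MIN control wells and 100% = no cells.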 The conditions noted are these: HeLa tubulin immunostaining HCS, 24 h, at 10 µM; % Hoechst-high responders: measured here: nuclear condensation Hoechst responders, stronger effect = higher value, share of cells brighter than vehicle mean+2SD; % tubulin-high responders: stronger effect = higher value, share of cells brighter than vehicle mean+2SD; toxicity: measured here: cytotoxicity by cell density.
Take `CCOc1ccc(NS(=O)(=O)c2ccc(C)c(C(N)=O)c2)cc1`: the % Hoechst-high responders was 2.61%, the % tubulin-high responders was 1.97% (inactive) and the toxicity was 4.14%.

In the case of `CC[C@H]1CN2CCc3cc(OC)c(OC)cc3[C@@H]2C[C@@H]1C[C@H]1NCCc2cc(OC)c(OC)cc21`, the % Hoechst-high responders came out at 20.9%, the % tubulin-high responders is 55.7% (active) and the toxicity was 75.2%.

In the case of `CN(Cc1ccccc1)C(=O)COC(=O)c1ccccc1Nc1ccccc1`, the % Hoechst-high responders is 1.59%, the % tubulin-high responders was 6.59% (inactive) and the toxicity was determined as 4.42%.

In the case of `O=C(CSc1ccc2nnc(-c3ccccc3)n2n1)N1CCCc2ccccc21`, the % Hoechst-high responders was 4.1%, the % tubulin-high responders was 2.62% (inactive) and the toxicity came out at 12.3%.

In the case of `COc1ccc2c(c1)C(c1cccs1)=NNC(c1cccnc1)=N2`, the % Hoechst-high responders was found to be 1.1%, the % tubulin-high responders was 2.37% (inactive) and the toxicity was found to be 7.76%.

As to `COc1ccc(Nc2nc(-c3ccccc3)cs2)cc1`, the % Hoechst-high responders was 2.53%, the % tubulin-high responders was 3.24% (inactive) and the toxicity came to 3.05%.

`CSc1ncccc1C(=O)N1CCCC(CCC(=O)NCc2ccccc2F)C1` (stereo unspecified): the % Hoechst-high responders was determined as 1.74%, the % tubulin-high responders is 2.45% (inactive) and the toxicity stood at 3.21%.

Regarding `Cc1cc(CNC(=O)c2cccc([N+](=O)[O-])c2)c2ccccc2n1`, the % Hoechst-high responders was 2.57%, the % tubulin-high responders is 3.83% (inactive) and the toxicity is 1.18%.

For `O=C(CCNS(=O)(=O)c1ccc(Br)s1)NCc1ccccc1Cl`, the % Hoechst-high responders is 1.95%, the % tubulin-high responders was 0.853% (inactive) and the toxicity worked out at 9.73%.

As for `CCOC(=O)N/N=C/c1cn(Cc2ccccc2Cl)c2ccccc12`, the % Hoechst-high responders worked out at 1.41%, the % tubulin-high responders is 1.99% (inactive) and the toxicity was found to be 3.67%.

With `CC(/C=N/NC(=O)c1cc(-c2ccc3ccccc3c2)n[nH]1)=C\c1ccco1`, the % Hoechst-high responders came to 24.9%, the % tubulin-high responders was 18.2% (active) and the toxicity came to 26.2%.

For the compound `CCOC(=O)c1cnc2ccc(F)cc2c1Nc1ccc2c(c1)OCCO2`, the % Hoechst-high responders came out at 3.26%, the % tubulin-high responders is 2.38% (inactive) and the toxicity is 9.58%.

Take `CC(/C=N/NC(=O)c1ccncc1)=C\c1ccco1`: the % Hoechst-high responders is 2.03%, the % tubulin-high responders was 3.19% (inactive) and the toxicity turned out to be 5.26%.

Regarding `CC(C)c1csc(CN2CCC(CO)(Cc3ccccc3)CC2)n1`, the % Hoechst-high responders was 1.55%, the % tubulin-high responders is 3.05% (inactive) and the toxicity amounted to 6.68%.

As for `COc1ccc(Nc2cc(C)nc(-n3nc(C)cc3C)n2)cc1`, the % Hoechst-high responders is 25.7%, the % tubulin-high responders is 11.5% (inactive) and the toxicity worked out at 60.4%.

Turning to `O=C(N/N=C/c1coc2ccccc2c1=O)c1cc2ccccc2o1`, the % Hoechst-high responders came out at 2.07%, the % tubulin-high responders was 3.76% (inactive) and the toxicity came out at 5.72%.

On to `COc1cccc(CN(C)CC(=O)Nc2sc3c(c2C#N)CCC3)c1`, for which the % Hoechst-high responders was determined as 1.26%, the % tubulin-high responders is 3.67% (inactive) and the toxicity amounted to 4.57%.

For the compound `O=C(COC(=O)C1CCCCC1)Nc1ccc([N+](=O)[O-])cc1`, the % Hoechst-high responders was 1.85%, the % tubulin-high responders was 1.8% (inactive) and the toxicity turned out to be 7.95%.

For the compound `O=[N+]([O-])c1ccc(C=Nc2ccc(Cl)cc2Cl)s1`, the % Hoechst-high responders came out at 9.57%, the % tubulin-high responders is 11.5% (active) and the toxicity worked out at 16%.

As for `N#CC1=C(N)Oc2c(sc3ccccc23)C1c1ccco1` (stereo unspecified), the % Hoechst-high responders is 55.7%, the % tubulin-high responders is 24.9% (active) and the toxicity amounted to 32.3%.

In the case of `CC(C(=O)NCC1CCCCC1)N(C)Cc1cccc(Cl)c1` (stereo unspecified), the % Hoechst-high responders worked out at 0.921%, the % tubulin-high responders was 4.54% (inactive) and the toxicity turned out to be 21.1%.

For the compound `Cc1ccc(C2=Nc3c(ccc4ccccc34)C(c3ccncc3)=NN2)cc1`, the % Hoechst-high responders is 2.17%, the % tubulin-high responders is 4.68% (inactive) and the toxicity is 5.9%.

`Cc1ccc(C(=O)OCC(=O)NCc2ccc3c(c2)OCO3)s1`: the % Hoechst-high responders turned out to be 1.59%, the % tubulin-high responders was 1.75% (inactive) and the toxicity worked out at 6.77%.

Turning to `COc1ccc(C)cc1NC(=O)CSc1nnc(CC(=O)Nc2ccccc2F)n1C`, the % Hoechst-high responders is 1.3%, the % tubulin-high responders is 2.49% (inactive) and the toxicity was 3.08%.

On to `CCOc1ccc(C2C(C(=O)NC)=C(C)Nc3nc4ccccc4n32)cc1OC` (stereo unspecified), for which the % Hoechst-high responders is 1.52%, the % tubulin-high responders is 3.35% (inactive) and the toxicity turned out to be 7.37%.

Turning to `COc1ccccc1C1SCCN1C(=O)c1ccc([N+](=O)[O-])cc1` (stereo unspecified), the % Hoechst-high responders amounted to 3.5%, the % tubulin-high responders is 3.9% (inactive) and the toxicity was 3.11%.

Regarding `NC(=O)c1ccccc1N(Cc1ccccc1)S(=O)(=O)c1ccccc1`, the % Hoechst-high responders came out at 0.852%, the % tubulin-high responders is 1.16% (inactive) and the toxicity worked out at 4.6%.

Consider `CC1CCc2c(sc3nc4n(c(=O)c23)CCS4)C1` (stereo unspecified), for which the % Hoechst-high responders was found to be 1.5%, the % tubulin-high responders is 1.55% (inactive) and the toxicity worked out at 8.83%.

On to `Cc1cc(NC(=O)CSc2nc(C(C)C)nc3sc4c(c23)CCC(C)C4)no1` (stereo unspecified), for which the % Hoechst-high responders stood at 2.02%, the % tubulin-high responders is 5.74% (inactive) and the toxicity was 9.29%.

Regarding `CN(NC(=O)c1ccccc1)c1nc2ccccc2nc1C(F)(F)F`, the % Hoechst-high responders came to 38%, the % tubulin-high responders is 48.6% (active) and the toxicity was 33.5%.

On to `CCOc1cccc(C(=O)Nc2nnc(-c3cccs3)s2)c1`, for which the % Hoechst-high responders came to 2.31%, the % tubulin-high responders is 1.76% (inactive) and the toxicity worked out at 5.03%.

`O=C(/C=C/c1ccc(Cl)c([N+](=O)[O-])c1)c1cccnc1`: the % Hoechst-high responders was 0.942%, the % tubulin-high responders is 1.22% (inactive) and the toxicity was determined as 2.98%.

With `CSc1nc(N(C)NC(=O)c2cccc(C)c2)c2ccccc2n1`, the % Hoechst-high responders was determined as 33.9%, the % tubulin-high responders is 13.4% (inactive) and the toxicity is 39.2%.

In the case of `COc1ccc(/C=C/C(=O)OCC(=O)Nc2cccc(Oc3ccccc3)c2)c(OC)c1`, the % Hoechst-high responders was 4.35%, the % tubulin-high responders was 1.52% (inactive) and the toxicity is 2.38%.

As to `O=c1[nH]c(N2CCN(Cc3ccc4c(c3)OCO4)CC2)nc2c1CCCC2`, the % Hoechst-high responders was determined as 3.51%, the % tubulin-high responders was 5.89% (inactive) and the toxicity was determined as 3.65%.

Consider `C=CCn1c(SCc2c(C)noc2C)nc2sc3c(c2c1=O)CCC(C)C3` (stereo unspecified), for which the % Hoechst-high responders was determined as 27.2%, the % tubulin-high responders was 31.2% (active) and the toxicity was 44.4%.

Take `C/C(=N\NC(=O)c1ccccc1C)c1ccc(N2CCOCC2)cc1`: the % Hoechst-high responders turned out to be 0.821%, the % tubulin-high responders was 1.28% (inactive) and the toxicity is 5.09%.
